# Tested on: Bacillus 1 (Bacillus foraminis)
# Assay: relative growth (AUC of 72 h growth curve relative to DMSO control, dAUC) (ratio); higher = more growth (less inhibition), active = hit call of the paper
# Conditions: 20 µM;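 active = growth AUC significantly below the DMSO wells by Dunnett test; inactive = the rest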
# Procedure: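 Environmental bacterial isolates (Iceland stream sediment and Silwood Park soil) and whole stream-sediment communities were grown in LB from a 1:100 dilution with each pesticide at 20 µM (1% DMSO). A600 was read hourly for 72 h and the area under a spline-fitted growth curve (AUC) was computed. dAUC is the mean AUC of 3 biological replicates divided by the mean AUC of the DMSO controls. Significance was tested by Dunnett's test against the DMSO control.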
row,Compound,relative growth
1,CNC(=O)Oc1cccc2ccccc12,1.05 (inactive)
2,N#CCNC(=O)c1cnccc1C(F)(F)F,1.03 (inactive)
3,CC(C1CC1)C(O)(Cn1cncn1)c1ccc(Cl)cc1 (stereo not given),1.09 (inactive)
4,COP(=O)(OC)OC=C(Cl)Cl,0.941 (inactive)
5,CCOCN(C(=O)CCl)c1c(C)cccc1CC,1 (inactive)
6,Cc1cc(C(F)(C(F)(F)F)C(F)(F)F)ccc1NC(=O)c1cccc(I)c1C(=O)NC(C)(C)CS(C)(=O)=O,1.16 (inactive)
7,COc1cc(C)c(C(=O)c2c(OC)ccc(Br)c2C)c(OC)c1OC,1.03 (inactive)
8,COC(=O)N(OC)c1ccccc1COc1ccn(-c2ccc(Cl)cc2)n1,1.06 (inactive)
9,CCN(CC)c1nc(C)cc(OP(=S)(OC)OC)n1,1.03 (inactive)
10,O=C(O)COc1ccc(Cl)cc1Cl,1.09 (inactive)
11,CC1(C)C(C=C(Cl)Cl)C1C(=O)OC(C#N)c1ccc(F)c(Oc2ccccc2)c1 (stereo not given),0.94 (inactive)
12,CCCN(CCC)C(=O)SCc1ccccc1,0.998 (inactive)
13,CC(Oc1ccc(Oc2ncc(C(F)(F)F)cc2Cl)cc1)C(=O)O (stereo not given),1 (inactive)
14,CC(C)(C)c1ccc(CSc2cnn(C(C)(C)C)c(=O)c2Cl)cc1,1.03 (inactive)
15,OC(Cc1ccccc1Cl)(Cn1nc[nH]c1=S)C1(Cl)CC1 (stereo not given),0.988 (inactive)
16,O=[N+]([O-])c1cc(C(F)(F)F)c(Cl)c([N+](=O)[O-])c1Nc1ncc(C(F)(F)F)cc1Cl,0.0375 (active)
17,COCc1cnc(C2=NC(C)(C(C)C)C(=O)N2)c(C(=O)O)c1 (stereo not given),0.985 (inactive)
18,CCOCn1c(-c2ccc(Cl)cc2)c(C#N)c(Br)c1C(F)(F)F,1.1 (inactive)
19,COc1ccc(C(=CC(=O)N2CCOCC2)c2ccc(Cl)cc2)cc1OC (mixture of isomers),0.924 (inactive)
20,CCOC(=O)OC1=C(c2cc(C)ccc2C)C(=O)N[C@]12CC[C@@H](OC)CC2,1.03 (inactive)

row,Compound,relative growth
1,CCCCOC(=O)[C@H](C)Oc1ccc(Oc2ccc(C#N)cc2F)cc1,1.07 (inactive)
2,CCCC(Cn1cncn1)c1ccc(Cl)cc1Cl (stereo not given),1.1 (inactive)
3,COc1ncc(F)c2nc(S(=O)(=O)Nc3c(F)cccc3F)nn12,1.06 (inactive)
4,COP(=O)(NC(C)=O)SC (stereo not given),1.02 (inactive)
5,CNC(=O)c1cc(Cl)cc(C)c1NC(=O)c1cc(Br)nn1-c1ncccc1Cl,1.01 (inactive)
6,CCc1cnc(C2=NC(C)(C(C)C)C(=O)N2)c(C(=O)O)c1 (stereo not given),1.11 (inactive)
7,CCC(CC)Nc1c([N+](=O)[O-])cc(C)c(C)c1[N+](=O)[O-],0.931 (inactive)
8,CCc1cc(C)cc(CC)c1-c1c(OC(=O)C(C)(C)C)n2n(c1=O)CCOCC2,0.912 (inactive)
9,COC(=O)N(C(=O)N1CO[C@@]2(C(=O)OC)Cc3cc(Cl)ccc3C2=N1)c1ccc(OC(F)(F)F)cc1,1 (inactive)
10,O=C1c2ccccc2C(=O)N1SC(Cl)(Cl)Cl,1.12 (inactive)
11,CCC(C)c1ccccc1OC(=O)NC (stereo not given),1.07 (inactive)
12,CCCCC(C#N)(Cn1cncn1)c1ccc(Cl)cc1 (stereo not given),0.889 (inactive)
13,Cc1cc(C)nc(Nc2ccccc2)n1,1.08 (inactive)
14,COc1cc(OC)nc(NC(=O)NS(=O)(=O)c2ncccc2C(=O)N(C)C)n1,1.08 (inactive)
15,CNC(=O)ON=C(C)SC,0.996 (inactive)
16,CS(=O)(=O)c1ccc(C(=O)C2C(=O)CCCC2=O)c([N+](=O)[O-])c1,0.961 (inactive)
17,CC(C)N(C(=O)COc1nnc(C(F)(F)F)s1)c1ccc(F)cc1,0.999 (inactive)
18,COCC(=O)N(c1c(C)cccc1C)[C@H](C)C(=O)OC,1.06 (inactive)
19,C#CCOc1ccc(CCNC(=O)C(OCC#C)c2ccc(Cl)cc2)cc1OC (stereo not given),1.06 (inactive)
20,O=C1C=C(N(Cc2ccc(Cl)nc2)CC(F)F)CO1,0.945 (inactive)
